TROY signal inh = blocks TROY-dependent signaling in reporter cells | Q293 LMP1-TROYcd NF-kB luciferase reporter, 4 h | inhibition, % at 10 µM | actives 0.98% (n = 360,000) | AID 1347056;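 active = compounds whose plate-normalised and pattern-corrected inhibition of the luciferase reporter signal at the single screening dose is 50% or more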
Shn3 inh set2 = inhibitors of Schnurri-3 3'UTR reporter in osteoblasts. inhibition, % at 12.5 µM. Clone20 osteoblast Shn3 3'UTR firefly luciferase, 24 h. actives 0.52% (n = 360,000);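 active = mean inhibition of at least 75% with every replicate also reaching 75%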;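 also: 0% = median of neutral control wells and 100% = pilot-screen positive control compound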
TWEAK Fn14 block = blocks TWEAK-Fn14 interaction in a reporter cell assay; TWEAK-stimulated Fn14 reporter cells, luciferase luminescence, 8 h; inhibition, % at 10 µM; actives 2% (n = 360,000); AID 1159606; in the data active = inhibition above about 50%
Peg3 promoter = reduces Peg3 promoter-driven luciferase expression in HeLa. HeLa PEG-Prom luciferase reporter, luminescence, overnight. inhibition, % at 20 µM. actives 1.7% (n = 360,000). AID 588405;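 active = inhibition of at least 50% at 20 µM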
EBV LMP1 NFkB = inhibitors of Epstein-Barr LMP1-induced NF-kappaB reporter | inhibition, % at 12.5 µM | LMP1-induced NF-kappaB luciferase reporter cells, luminescence | actives 0.69% (n = 350,000); in the data active = inhibition above about 41%;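 also: 0% = neutral control wells and 100% = reference inhibitor control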
TRPM1 prom inh = inhibitors of MITF-driven TRPM1 promoter in melanoma cells; SK-MEL-5 TRPM1 promoter luciferase, 24 h; inhibition, % at 12.5 µM; actives 0.83% (n = 330,000);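 active = mean inhibition across replicates of 60% or more, whatever share of single replicates reaches that level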
Starred values were filed as active, the others as inactive; ? = inconclusive; . = not tested or not shown. In the library only some 4.1% were active in any assay of this set; here they are far more common.

SMILES	TROY signal inh	Shn3 inh set2	TWEAK Fn14 block	Peg3 promoter	EBV LMP1 NFkB	TRPM1 prom inh
COCCN(Cc1cccs1)S(=O)(=O)c1ccc(-c2ccc(=O)[nH]n2)s1	6.1	8.2	-18.6	8.8	5.4	-6.2
O=c1[nH]c(=O)n(C2C[C@H](O)[C@@H](CO)O2)cc1C(F)(F)F (stereo partly drawn)	-3.5	48.4	-4.5	19.9	34.9	8.5
Cc1cc(C)n2nc(SCC(=O)Nc3ccccc3C)nc2n1	-0.6	7.0	-10.6	3.5	-2.4	2.5
CCc1ccc(N(CC)C(=O)c2cn(C)c(=O)c3ccccc23)cc1	-7.1	-16.8	6.5	-0.8	-7.9	7.1
CC(=O)C1CCC2C3CC=C4CC(SC(=N)N)CCC4(C)C3CCC12C (stereo not drawn)	26.0	?	6.7	97.0*	9.7	90.2*
COc1ccc2[nH]c3c(C)c4ccncc4c(C)c3c2c1	45.5	-45.1	54.3*	106.5*	-11.2	95.3*
Cc1cccc(OCCN2CSC(=S)N(C)C2)c1	-7.8	-2.6	0.1	57.5*	25.5	21.1
O=C(O)c1ccc(OCCCCCCOC2CCCCO2)cc1 (stereo not drawn)	-5.1	-1.5	-21.6	2.5	-7.6	8.2
O=C1c2cccc3c([N+](=O)[O-])ccc(c23)C(=O)N1c1nccs1	38.9	54.1	-58.5	94.2*	48.6*	?
O=C(Cc1ccc(Cl)cc1)NNC(=O)c1ccco1	-3.8	18.0	-17.0	-10.5	-1.3	2.5
Cc1sc2ncnc(N3CCC(C(=O)N(C)CC(=O)Nc4ccccc4Br)CC3)c2c1C	30.5	14.0	51.2*	44.2	0.5	-5.2
COc1ccc(S(=O)(=O)N2CCN(C(=O)CN3C(=O)NC(C)(c4ccc5ccccc5c4)C3=O)CC2)cc1 (stereo not drawn)	15.5	13.7	15.6	7.6	6.2	4.3
O=C(CCCN1C(=O)/C(=C/c2cccs2)SC1=S)NNC(=O)c1cccnc1	13.9	4.4	-1.6	-4.2	-0.4	6.8
CN(C)C(=O)c1ccc(-n2cnc3ccccc3c2=O)cc1	-31.4	-28.7	-8.5	-26.5	-51.3	-7.6
CCc1ccccc1OCCCN1CCCC1	-2.7	-10.0	59.3*	8.8	5.8	-6.7
Cc1ccc(NC(=O)CSc2ncccn2)cc1S(=O)(=O)N1CCCCC1	-11.3	13.9	1.4	14.1	-6.6	3.5
CCOC(=O)c1ccc(-c2ccc(N3C(c4ccsc4)=Cc4ccc(F)cc4C3c3c[nH]c4ccc(C#N)cc34)cc2)cc1F (stereo not drawn)	14.1	.	53.5*	.	.	.
C[C@H](CO)N1C[C@H](C)[C@@H](CN(C)C(=O)NC2CCCCC2)Oc2ccc(NC(=O)CCC(F)(F)F)cc2C1=O	4.7	2.0	2.1	-3.3	8.1	-2.2
O=C(N1CCCC1)N1CCN(S(=O)(=O)c2ccccc2)CC1	-13.8	-3.1	4.3	16.6	-6.8	-7.6
Cc1ccc(C(=O)N(C)CC(=O)Nc2ccc(Cl)c(C(F)(F)F)c2)cc1S(=O)(=O)N1CCCCC1	29.9	31.3	16.3	27.2	9.2	3.9
CCOC(=O)Cn1c(COc2ccccc2OC)[n+](C)c2ccccc21	-13.9	12.6	-12.3	7.7	.	.
COc1ccc(CCNC(=O)c2ccc3c(c2)S(=O)(=O)N=C2CCCCCN23)cc1	-22.5	0.9	-6.4	-7.5	2.1	0.4
N#C/C(=C\c1cccc([N+](=O)[O-])c1)C(=O)NCc1cccnc1	-21.7	2.3	3.4	-21.2	0.2	6.3
Cc1cccc2sc(NC(=O)c3ccc(OCC4CCCO4)cc3)nc12 (stereo not drawn)	33.0	-15.2	85.0*	-212.3	4.5	-10.4
N#Cc1ccc(NC(=O)Nc2ccc(Cl)cc2)cc1	25.9	70.0	63.0*	-192.3	9.6	2.2
SMILES	TROY signal inh	Shn3 inh set2	TWEAK Fn14 block	Peg3 promoter	EBV LMP1 NFkB	TRPM1 prom inh
Cc1ccc(-c2nc3ccccc3[nH]2)cc1NC(=S)NC(=O)c1ccccc1Br	36.3	-2.3	66.7*	7.2	15.6	-11.4
CCCSc1nnc(Sc2nnnn2-c2ccccc2)s1	4.2	50.3	81.8*	68.4*	37.3	52.5
CN1C/C(=C/c2ccsc2)C(=O)/C(=C/c2ccsc2)C1	-4.5	65.5	24.6	36.0	-5.5	86.6*
CCCCCCC#Cc1ccc2c(c1)COc1c3ccccc3nn1-2	-37.6	89.9*	-8.3	-246.5	-20.6	-7.2
O=C(Nc1cccc(-c2csc(Nc3cccc(C(F)(F)F)c3)n2)c1)c1ccccc1	-3.4	4.7	42.5	36.9	-25.7	9.5
CC(c1ccco1)N(C(=O)COc1ccc(Cl)cc1Cl)c1ccccn1 (stereo not drawn)	62.2*	-54.3	84.2*	-120.3	-21.3	-101.3
CN1C(=O)C(Cl)(Cl)C(=O)c2ccccc21	11.7	-7.3	50.9*	7.6	-4.8	10.2
O=C(COC(=O)c1cc([N+](=O)[O-])ccc1N1CCOCC1)Nc1ccc(Cl)cn1	4.7	-18.0	3.7	53.2*	-26.7	-13.6
COc1ccccc1CNS(=O)(=O)c1ccc(-c2cnc(C3CC3)o2)cc1	22.0	27.0	5.3	10.0	45.5*	10.4
NC(=O)COc1ccc(C(=O)NCC2(N3CCOCC3)CCCCC2)cc1	7.5	6.1	7.8	3.3	8.4	-5.4
COc1cc(CCNC2=CC(=O)c3ncccc3C2=O)ccc1O	1.2	21.3	10.2	27.3	0.1	113.4*
O=C(Nc1ccccc1N1CCOCC1)c1cccc(NS(=O)(=O)c2ccc(F)c(F)c2)c1	15.1	-16.8	22.1	6.8	0.3	-2.4
COc1ccc(C)cc1Nc1nc(N)c2ccccc2n1	-42.0	-40.6	-15.9	-95.8	-1.8	-15.2
c1ccc(-c2cc3c(-n4cccc4)ncnc3o2)cc1	-8.3	-23.1	28.1	-58.9	-13.9	0.7
CCCCc1ccc(NC(=O)N2CCN(c3cc(C)nc4ccccc34)CC2)c(C)c1	18.8	40.1	9.5	60.2*	3.6	18.4
Cc1cc(-c2nc3ccccc3s2)ccc1N	32.4	-10.9	83.2*	-62.4	2.2	18.4
Brc1ccc(-c2csc(N3CCCCCC3)n2)cc1	-15.4	-3.7	-8.1	-167.5	46.3*	-33.3
O=C(CCN1CCC(c2ccccc2)C1)c1ccccc1 (stereo not drawn)	20.1	0.6	3.0	8.2	-7.8	2.9
CC1Cc2cc(-c3csc(NC(=O)Cc4cccs4)n3)ccc2N1S(C)(=O)=O (stereo not drawn)	75.5*	14.7	100.8*	44.7	-3.7	19.6
Cc1nc(Nc2ccc(C(=O)O)cc2)sc1-c1ccccc1	56.5*	-11.8	93.4*	10.9	-39.8	36.6
COc1cc(C=C2CCCC(=Cc3ccc(OCC4CO4)c(OC)c3)C2=O)ccc1OCC1CO1 (stereo not drawn)	-3.6	54.4	73.0*	92.7*	48.9*	.
NS(=O)(=O)c1ccc(NCc2c(F)cccc2Cl)cc1	-47.8	7.4	5.6	-0.5	-1.0	4.9
O=S(=O)(c1cc(Cl)ccc1Cl)N1CCc2ccccc21	14.4	15.9	-1.7	27.5	10.9	-7.3
NNC(=S)NC1CC2CC1C1C=CCC21 (stereo not drawn)	70.0*	3.8	77.5*	10.1	-1.1	3.5
O=C(Nc1ccccn1)c1sc2cccc(F)c2c1Cl	13.4	2.7	62.8*	-141.7	-6.1	10.5
